Screening results as filed in PubChem.
The list is not random: actives were taken first. Their share in the collection is about 19%.
IL-1B inflam inh: blocks inflammasome-driven IL-1 beta release; 4.7% of 360,000 active; activity change, % at 57.5 µM; THP-1 LPS/ATP IL-1B secretion, AlphaLISA, 16 h; active compounds read low; in the data active = activity change below about -50%; inconclusive = mostly about -30% to -49%
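THP-1 cells pretreated 1 hr with compounds (up to 57.5 uM final), then stimulated with LPS (250 ng/mL final) plus ATP (1.25 mM final); secreted IL-1B measured by AlphaLISA after 16 hr, decreased signal indicating inhibition.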
TDP1 cell CPT: DT40-hTDP1 cell growth loss with CPT. 12% of 420,000 active. chicken DT40 Tdp1-/-;hTDP1 cells + 20 nM CPT, ATP luminescence, 48 h. Potency, µM (highest dose often 46.2 µM), for the others: at the top dose activity change, negative = growth inhibition, most hits filed as inhibitors; note: potency is the fitted concentration of half-maximal effect; nearly all actives have a fitted effect of over 55% in size
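Chicken DT40 Tdp1-/- cells stably complemented with human TDP1 were seeded at 400 cells/well in medium containing 20 nM camptothecin, exposed to pin-transferred compounds, and grown at 37 °C for at least 48 hr. Viability was read as ATP luminescence.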
TDP1 cell noCPT: qHTS for Inhibitors of human tyrosyl-DNA phosphodiesterase 1 (TDP1): qHTS in cells in absence of CPT; DT40 Tdp1-/- hTDP1 cells, no CPT, ATP luminescence, 48 h; Potency, µM (highest dose often 46.2 µM), inactives show top-dose activity change, negative = growth inhibition, actives largely listed as inhibitors; 15% of 420,000 active; AID 686978, 2013; note: potency is the fitted concentration of half-maximal effect; nearly all actives have a fitted effect of over 55% in size
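Seeded 400 DT40-hTDP1 cells/well (vehicle DMSO, no 20 nM CPT); pinned compounds; ≥48 hr at 37 °C; CellTiter-Glo luminescence as viability measure.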
HT1080-NT tox: kills 2HG-producing HT-1080-NT fibrosarcoma cells | HT-1080-NT fibrosarcoma viability, CellTiter-Glo ATP luminescence, 48 h | Potency, µM (series often up to 46.1 µM), for inactives: at the top dose activity, negative = less viability, hits mostly cytotoxic | 1.6% of 360,000 active | AID 686970;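 note: NT is the 2HG producing partner of a matched IDH1 knockdown line; potency is the fitted concentration of half-maximal effect; 0% = DMSO-treated cells and -100% = media-only wells without cells; nearly all actives have a fitted effect of over 55% in size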
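HT-1080-NT; 750 cells/well; 5% FBS RPMI; 48 h compound, 37 degrees C; CellTiter-Glo luminescence; curve fitting and curve-class assignment.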
HT1080 IDH1KD tx: kills HT-1080 cells with IDH1 knockdown; HT-1080 IDH1 knockdown viability, ATP luminescence, 48 h; Potency, µM (series often up to 46.1 µM), without a hit: top-dose activity, negative = toxicity, most hits filed as cytotoxic; 2% of 360,000 active;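 note: potency is the fitted concentration of half-maximal effect; 0% = DMSO wells and -100% = cell-free medium wells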
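Luminescent ATP read-out (CellTiter-Glo, 10 min at room temperature) after 48 h compound exposure at 37 °C gave viability of IDH1-knockdown HT-1080 cells. Activity was normalised to DMSO and cell-free wells, then fitted as concentration-response curves.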
Starred values were filed as active, the others as inactive; ? = inconclusive; nt = not tested or not shown; [ ] = remark or other dose. Unless noted, calls come from the whole dose curve; as a rule, active = well fitted curve in the direction sought with a large enough effect; inconclusive = small, poorly fitted or top-dose-only effect, or another doubt; inactive = no such curve, though single readings can be large; an effect the other way counts as inactive or inconclusive. Unless noted, % is set by controls: 0 for no effect and ±100 for the full control effect.

SMILES	IL-1B inflam inh	TDP1 cell CPT	TDP1 cell noCPT	HT1080-NT tox	HT1080 IDH1KD tx
O=C(c1ccccc1Cl)N1CCCCC1CCN1CCCCC1 (stereo not given)	nt	-20.5%	-5.6%	nt	nt
Cc1ccc(-n2cc(CN(C)Cc3ncc[nH]3)c(-c3cccc(C)c3)n2)cc1	-81.4*	?	23.1µM*	18.4µM*	18.4µM*
Cc1ccccc1-c1nnc(CN2CCC(C)CC2)o1	-3.4	10.7%	2.7%	24.3%	12.8%
CCOC(CNC(=O)Cn1nc(C)c2ccccc21)OCC	1.0	12.4%	-0.1%	6.2%	6.3%
COc1ccc(N2C(=O)C(OC(C)=O)C2c2ccc(C)cc2)cc1 (stereo not given)	26.9	-4.3%	?	4.3%	15.7%
O=C(COc1cccc(Cl)c1)Nc1ccc(N2CCOCC2)cc1	-21.0	-21.6%	?	-5.0%	-10.3%
COc1ccc(OC)c(CNc2nc3ccc(C)cc3n3nnnc23)c1	nt	-11.2%	-22.0%	nt	nt
FC(F)(F)c1ccc(NC(=S)NCc2ccccc2)cc1	-62.5*	14.6µM*	?	?	?
CCCC(c1nnnn1Cc1ccccc1)N1CCN(c2ccccc2OC)CC1 (stereo not given)	14.0	?	?	1.3%	3.3%
O=C(CN1C(=O)CSc2ccc(S(=O)(=O)N3CCCCC3)cc21)NCc1ccccc1Cl	-0.6	-22.5%	-26.4%	-2.2%	-16.3%
CC(C)C(=O)Nc1ccc2nc(SCC(=O)N3CCc4ccccc43)sc2c1	nt	10.3µM*	4.11µM*	nt	nt
O=C(OCC(=O)N1CCc2ccccc21)c1nc(Cl)ccc1Cl	18.9	-15.4%	-0.6%	3.3%	7.5%
O=C(Nc1ccc(Cl)c(Cl)c1)c1cccc(S(=O)(=O)NCc2cccnc2)c1	-82.2*	5.8µM*	11.6µM*	7.31µM*	23.1µM*
O=C(COc1cccc(NC(=O)c2cccc([N+](=O)[O-])c2)c1)c1ccc(F)cc1	?	?	13µM*	-23.2%	?
Cc1cccc(-n2c(CCc3ccccc3)nnc2SCC(=O)c2ccccc2)c1	-85.6*	9.2µM*	9.2µM*	1.2%	-4.4%
COc1ccc(OC)c(NC(=O)N2CCC(CN3CCCCC3)CC2)c1	nt	1.9%	-11.1%	nt	nt
COc1ccccc1CNc1cc(-c2ccccc2Cl)ncn1	nt	16.4µM*	14.6µM*	nt	nt
CCCC[C@@H]1CNC(=O)C(=O)N1CCc1cccc(F)c1	nt	?	-16.7%	-13.0%	-3.1%
CSc1nc2ccc(S(=O)(=O)N(C)C)cc2s1	11.9	-9.0%	-17.0%	-3.9%	-6.4%
COc1cccc(CN(C(=O)Cc2c[nH]c3ccccc23)C(C(=O)NC2CCCCC2)c2ccc(C)o2)c1 (stereo not given)	-67.8*	16.4µM*	16.4µM*	-21.4%	?
CC(=O)C(C(C)=O)C(NC(=O)c1cccnc1)(C(F)(F)F)C(F)(F)F	16.6	7.31µM*	11.6µM*	-4.0%	-0.7%
CCOC(=O)N1CCN(C(=O)c2cc(COc3ccc4ncccc4c3)on2)CC1	-9.8	6.51µM*	6.51µM*	-10.1%	-16.7%
O=C(CNC(=O)c1ccncc1)N/N=C/c1ccccc1[N+](=O)[O-]	13.3	3.2%	7.8%	17.8%	21.0%
COc1ccc(N=C2SC(CC(=O)Nc3ccccc3F)C(=O)N2Cc2ccco2)cc1 (stereo not given)	0.0	-27.7%	?	-3.4%	-3.0%
COc1cccc(NC(=O)c2nn(-c3ccc(C)cc3)c(=O)n(C)c2=O)c1	nt	?	14.6µM*	nt	nt
SMILES	IL-1B inflam inh	TDP1 cell CPT	TDP1 cell noCPT	HT1080-NT tox	HT1080 IDH1KD tx
CCOc1ccccc1CNC(=O)CCCn1nc(C)c2sc3ccccc3c2c1=O	nt	-20.9%	?	nt	nt
CCCCCCCCCCCCCCC(O)C[N+](C)(CCO)CCO (stereo not given)	-99.7*	2.31µM*	3.66µM*	?	18.4µM*
CCc1ccc(NC(=O)N2CCN(c3nnc(C)c4c(C)n(-c5ccc(Cl)cc5)nc34)CC2)cc1	nt	?	23.1µM*	nt	nt
Cc1cc(C)cc(Nc2cc(C(=O)NCCCN(Cc3ccccc3)C(C)C)c3ccccc3n2)c1	nt	3.26µM*	3.26µM*	nt	nt
CC(C)[C@H](N)C(=O)NC[C@H]1O[C@@H](n2cnc3c(N)ncnc32)[C@H](O)[C@@H]1O	1.0	-8.1%	-8.6%	7.6%	7.0%
COc1ccc(NC(=O)Nc2cccc3c2O[C@H](CN(C)S(=O)(=O)c2ccc(F)cc2)[C@@H](C)CN([C@H](C)CO)C3=O)cc1	-20.5	-26.6%	-11.4%	0.4%	-9.3%
O=C(NC1CC1)C1Nc2ccc(OC(F)(F)F)cc2C2C=CCC12 (stereo not given)	18.8	?	13µM*	0.0%	-5.5%
O=C(NCc1ccc(F)cc1F)[C@@H]1CCCN1C(=O)[C@@H]1CCCN1C(=O)c1ccc(Cl)cc1	11.9	?	?	3.1%	1.0%
CC1=C(C(=O)Nc2cc(C(=O)N(C)Cc3ccccc3)ccc2C)SCCO1	-54.8*	-25.1%	-1.8%	10.5%	2.7%
Cc1ccc(CNC(=O)CNS(=O)(=O)c2cccs2)cc1	nt	-3.0%	-12.5%	nt	nt
O=C(c1cncs1)N(Cc1cc2cc3c(cc2nc1N1CCOCC1)CCC3)CC1CCCO1 (stereo not given)	nt	-5.6%[9.04 µM]	-12.1%	nt	nt
CCOC(=O)C1CCN(c2cc3c(cc2NC(=O)c2ccccc2Br)n(C)c(=O)n3C)CC1	24.8	?	18.4µM*	-4.7%	-0.6%
CC1(C(=O)NCc2cccc3ccccc23)CCN1C(=O)C1(c2ccccc2)CCCC1 (stereo not given)	-51.6*	23.1µM*	20.6µM*	?	?
Cc1ccccc1C(=O)N(Cc1ccc(N(C)C)cc1)Cc1ccco1	nt	?	18.4µM*	nt	nt
CCCOC(c1ccccc1)(c1ccc(C(F)(F)F)cc1)C(Oc1nc(C)cc(C)n1)C(=O)O (stereo not given)	27.5	18.4µM*	20.6µM*	?	?
Cc1nc2ccn(Cc3ccccc3)c(=O)c2cc1C(=O)N1CCN(c2ccc(F)cc2)CC1	-13.6	?	?	-12.8%	-5.4%
COc1ccc(NC2=CC(=O)CC(c3ccc(C)cc3)C2)c(OC)c1 (stereo not given)	12.5	?	?	1.6%	-1.5%
COCCNc1nc(Oc2ccc(NC(C)=O)cc2)c2sc(-c3ccccc3)cc2n1	?	?	?	?	-6.1%
O=C(NCc1ccc(F)cc1)c1cccc2c1C(=O)c1ccc(N3CCC(Cc4ccccc4)CC3)cc1S2(=O)=O	29.5	?	?	3.4%	6.4%
O=C(OC1C2C=CC1C1C(=O)NC21)c1ccccc1 (stereo not given)	-10.2	2.2%	-22.8%	0.7%	4.4%
O=Cc1cn(-c2ccccc2)nc1-c1cccnc1	-82.5*	-7.7%	-1.9%	-1.5%	0.0%
